MPTP block: mitochondrial permeability transition pore inhibitors, primary screen, biochemical, isolated mouse mitochondria, absorbance; Ca2+ swelling absorbance, 30 min; inhibition, % at 10 µM; actives 1.4% (n = 360,000);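 active = inhibition of 50% or more, scaled per plate between neutral and stimulator controls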;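 also: 0% = DMSO wells given calcium and 100% = 1 mM EGTA wells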
SKKanGAS inh: S. pyogenes SKKanGAS growth inhibitors in kanamycin, primary screen, streptokinase expression inhibitor project, SKKanGAS strain, BacTiter-Glo luminescence | 6 h | inhibition, % at 7.5 µM | actives 1.3% (n = 300,000) | AID 1662, 2009;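 active = mean replicate score, as percent of positive control median, at least 50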;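 also: strain carries kanamycin resistance gene driven by streptokinase promoter and grows in 40 µg/ml kanamycin; loss of luminescence reflects streptokinase promoter inhibition or plain growth inhibition; 0% = median of DMSO wells and 100% = positive control at its reference dose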
NR3A LBD binder: binders of NR3A ligand-binding domain, primary screen, biophysical, differential scanning fluorimetry, uHTS. Glutamate receptor ionotropic, NMDA 3A (GRIN3A) ligand-binding domain. Tm shift relative to glycine control, % at 25 µM. NR3A LBD differential scanning fluorimetry, Tm shift; 0% = protein alone, 100% = glycine-bound protein. actives 2.5% (n = 340,000). AID 1259313, 2017;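 active = melting temperature shift of at least 10% of the positive control shift, at one fixed dose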
Beta cell apopt: inhibitors of cytokine-induced beta cell apoptosis, primary screen, luminescence; INS-1E cytokine-induced death, ATP luminescence, 48 h; percent of positive-control rescue, neutral wells zero; protection from apoptosis, % (concentration not given with the values); actives 0.8% (n = 300,000);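 active = Every replicate reaches about 75%, or at least half do and their mean reaches it too, limit read from the data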;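 also: 0% = cytokine-treated negative control wells and 100% = positive control rescue; higher means more ATP so stronger rescue from cytokine killing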
Mdm2-MdmX inh: inhibitors of human Mdm2-MdmX association, primary screen, cell-based, luminescence, split luciferase, SaOS-2, uHTS | inhibition, % at 8 µM | AID 485346, 2010 | SaOS-2 split-luciferase Mdm2/MdmX complementation | actives 3% (n = 330,000) | Protein Mdm4 (Homo sapiens) + E3 ubiquitin-protein ligase Mdm2 (Homo sapiens), …;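 active = inhibition of at least 50% at 8 µM in the primary screen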
CSC inhib: cancer stem cell viability inhibitors, primary screen, luminescence | cancer stem cell-like cells viability | inhibition, % at 7.5 µM | actives 1.1% (n = 300,000) | AID 2717, 2010; in the data active = inhibition above about 75%; tested in HMLE shEcad cells
* = called active by the depositor; ? = inconclusive; · = no result shown. Rows were chosen to be rich in hits. Some 6.9% of all compounds tested hit in one or more screens of this group.

SMILES	MPTP block	SKKanGAS inh	NR3A LBD binder	Beta cell apopt	Mdm2-MdmX inh	CSC inhib
O=C(OC1CCCC1)c1ccc(Cl)cc1Cl	0	·	-1	·	·	·
CC(C)OCCCNC(=O)c1cc2c(=O)n(C)c3ccccc3c2n1C	0	-5	2	4	-19	-5
CSc1ccc(CN(C)C(=O)C(Cc2ccccc2)NC(=O)c2ccccc2)cc1 (centres undefined)	0	-4	14*	5	23	20
COc1cc2cc(C(=O)N/N=C/c3ccc(F)cc3)[nH]c2cc1OC	1	-5	13*	17	-19	1
COc1cc(/C=C(\C#N)c2nc3ccccc3s2)cc([N+](=O)[O-])c1O	36	23	-2	·	9	·
Cn1c(NC(=O)c2cccc(Cn3cc(Cl)cn3)c2)nc2ccccc21	4	16	0	23	20	9
Cc1ccc(OCC(=O)N2CCC(C)CC2)c([N+](=O)[O-])n1	-1	·	-2	5	2	·
Oc1ccccc1N=Nc1ccccc1O	4	59*	0	·	·	·
CCOC(=O)C1=C(C)N=c2s/c(=C\c3ccc(C(=O)O)cc3)c(=O)n2C1c1ccc(OC)cc1OC (centres undefined)	2	21	429*	-6	·	-8
Nc1nc(CN2CCN(c3ccc(F)cc3)CC2)nc(N2CCCc3ccccc32)n1	-1	84*	1	6	14	-9
CC1CC1C(=O)OCC(=O)Nc1cc(S(=O)(=O)N2CCCCC2)ccc1Cl (centres undefined)	-2	·	0	-2	-10	10
COC(=O)Cn1c(=NC(=O)c2cc(-c3cccs3)nc3ccccc23)sc2cc(S(N)(=O)=O)ccc21	-1	37	16*	·	32	·
CCc1nc(Nc2cccc(O)c2)c2oc3ccccc3c2n1	3	10	21*	-11	36	17
Cc1cc(C)cc(-c2nnc(SCC(=O)NCC3CCCO3)o2)c1 (centres undefined)	-1	·	0	·	·	·
O=C(OC(C(=O)Nc1ccc(Cl)c(C(F)(F)F)c1)c1ccccc1)C1=COCCO1 (centres undefined)	25	23	13*	-10	18	-8
CCCCOc1ccc(C(=O)NCC(=O)NCC2CCCO2)cc1 (centres undefined)	0	9	-1	3	-6	-6
N#Cc1ccccc1OCC(=O)NCC(c1ccc(F)cc1)N1CCOCC1 (centres undefined)	1	·	-1	·	8	·
Clc1ccccc1Nc1nc(-c2ccncc2)nc2ccccc12	-1	-1	-2	1	40	23
Cc1cc(C(=O)COC(=O)CC(NC(N)=O)c2ccc(Cl)cc2)c(C)n1C (centres undefined)	-1	·	0	0	-2	-9
N=C1S/C(=C\c2ccccc2)C(=O)N1c1ccc(F)cc1	5	-12	5	-8	8	·
COc1ccc(C(=O)CCC(=O)N2CCN(c3ccc([N+](=O)[O-])cc3)CC2)cc1	1	-2	1	4	-5	0
O=C(O)c1ccccc1N=Nc1c(O)[nH]c2ccc([N+](=O)[O-])cc12	2	6	27*	-6	10	-11
O=C(C[C@H]1C/C=C\CC[C@H](Cc2ccc(F)cc2)C(=O)OC[C@@H](Cc2c[nH]c3ccccc23)NC1=O)NCCO	0	·	-3	1	31	-19
Cc1cc(=O)[nH]c(SCC(=O)Nc2ncc(S(=O)(=O)c3ccc([N+](=O)[O-])cc3)s2)n1	2	4	-3	-2	16	-12
O=C(NCc1ccco1)c1cc(-c2ccc3c(c2)OCO3)on1	0	-1	0	3	-49	82*
SMILES	MPTP block	SKKanGAS inh	NR3A LBD binder	Beta cell apopt	Mdm2-MdmX inh	CSC inhib
CCOc1ccc(C(=O)CCC(=O)N(CC)CC(=O)NCc2ccc(Cl)cc2)cc1	-1	-6	13*	0	25	-1
COc1cnn(-c2ccc(C)cc2)c(=O)c1SCc1ccccc1	0	2	-1	-2	-39	-10
COc1ccc(O)c(/C=C(\C#N)C(=O)Nc2ccccn2)c1	0	-9	2	·	-7	·
c1ccc(C(CN2CCOCC2)c2ccccc2)cc1	0	4	0	-3	-4	-19
O=C(Nc1ccc(NC(=O)c2cc3ccccc3o2)cc1)c1ccco1	0	15	26*	0	-23	-10
O=C(/C=C/c1ccc(Br)o1)NC(c1ccccc1)c1ccccc1	34	-2	20*	-5	14	11
CC(=O)Nc1ccc(S(=O)(=O)N2CCN(C(=O)c3ncoc3-c3cccc(F)c3)CC2)cc1	0	1	-1	3	20	8
O=C(NCCN1CCCC1)c1ccc(Cn2c(=S)[nH]c3cc4c(cc3c2=O)OCO4)cc1	-1	-5	-1	2	-3	-4
CCOc1ccc(NC(=O)CN(C)CC(=O)Nc2ccccc2SC)cc1OCC	2	4	18*	-4	13	-3
Cc1ccc(C(=O)COC(=O)CNC(=O)c2ccccc2)s1	-2	·	0	-1	-13	6
CC(C)NC(=O)N(C)C[C@H]1Oc2ccc(NC(=O)CCC(F)(F)F)cc2C(=O)N([C@H](C)CO)C[C@@H]1C	0	·	13*	3	-8	-9
Cc1cccc(OCCCC(=O)NNC(=O)c2ccncc2)c1	0	·	1	·	27	·
O=C(CSc1ccc(Cl)cc1)Nc1ccc(NC(=O)c2ccco2)cc1	0	-8	21*	-6	14	-15
O=C(Cn1nnc(-c2ccccc2)n1)N/N=C/c1cc([N+](=O)[O-])c(Cl)cc1Cl	19	-6	16*	-6	-25	-5
CC1(C(=O)NS(=O)(=O)c2ccc(F)cc2F)CCN1C(=O)Cc1ccc(-c2ccccc2)cc1 (centres undefined)	0	·	·	·	·	·
Nc1nc(/C=C/c2ccc(F)cc2)nc(-c2ccccc2O)n1	2	-4	16*	15	19	-4
CC(C)(C)c1nnc(NC(=O)c2cc(-c3ccccc3)nc3ccccc23)s1	1	?	-5	6	-10	·
Cn1c(Oc2ccccc2NCc2cc(Br)ccc2O)cc(=O)n(C)c1=O	10	59*	-25	10	14	16
COc1ccccc1NC(=O)c1ccc(NC(=O)COC(=O)C2(C)CC2(Cl)Cl)cc1 (centres undefined)	3	15	25*	-4	5	-2
O=C(CSc1ccccc1)Nc1nnc(COc2ccc(Cl)cc2)s1	-16	20	14*	-12	13	7
CC(C)(C)CC(=O)N1CCC(c2nc3c(nnn3Cc3c(F)cccc3Cl)c(=O)[nH]2)CC1	0	74*	-1	6	32	-15

High-throughput results from PubChem BioAssay.
